# Many of the other results were omitted from the sample, so hits are more common in it than they were.
# KDM4E inh: JMJD2E (human) inhibition. B2RXH2. JMJD2E catalytic domain, FDH-coupled NADH fluorescence (FDH is formaldehyde dehydrogenase). Potency, µM (series often up to 57.1 µM), for inactives: top-dose activity change, negative = inhibition, most hits filed as inhibitors. 230,000 compounds, 1.6% hits; active = well fitted inhibition curve with a large enough effect, not every such curve was filed as active; inconclusive = small, poorly fitted or top-dose-only effect, or another doubt; inactive = no such curve, though single readings can be large or run the other way;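 also: potency is read from the fitted curve at half-maximal effect; 0% = wells with enzyme and -100% = buffer wells without enzyme; nearly all actives have a fitted effect of over 50% in size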
# Target sequence (B2RXH2 1-337 limits assumed): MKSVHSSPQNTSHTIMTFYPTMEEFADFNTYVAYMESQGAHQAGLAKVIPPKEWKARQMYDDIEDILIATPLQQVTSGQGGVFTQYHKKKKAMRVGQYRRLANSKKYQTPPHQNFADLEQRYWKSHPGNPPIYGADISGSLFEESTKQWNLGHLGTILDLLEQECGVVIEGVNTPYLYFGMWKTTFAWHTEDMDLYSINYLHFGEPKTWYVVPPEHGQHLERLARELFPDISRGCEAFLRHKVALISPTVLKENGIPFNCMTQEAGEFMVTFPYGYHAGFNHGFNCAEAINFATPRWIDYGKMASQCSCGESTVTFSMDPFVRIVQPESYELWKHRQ
# CtBP-E1A blk: CtBP/E1A binding inhibition; AlphaScreen GST-E1A/His-CtBP binding, 1536-well; active compounds read low; activity change, % (concentration not given with the values); 340,000 compounds, 0.49% hits; in the data active = activity change below about -65%; inconclusive = mostly about -30% to -63%
#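 GST-E1A and His-tagged CtBP (125 nM each as 5X stock) were preincubated with pin-transferred compound for 2 h at 37 °C in the dark, then glutathione donor and nickel acceptor beads were added for 1 h before AlphaScreen reading.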
# GALK inhibitor: blocks human galactokinase activity; P51570; Purified GALK, Kinase-Glo residual ATP luminescence; Potency, µM (series often up to 57.5 µM), for the others: at the top dose activity change, negative = inhibition, usual class: inhibitors; 270,000 compounds, 0.007% hits; AID 1868; also: potency is read from the fitted curve at half-maximal effect
#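 GALK at 5 nM final was combined with compound, 35 uM ATP and 100 uM galactose in HEPES pH8.0 with MgCl2 and DTT. The reaction ran one hour at room temperature before luminescent ATP detection.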
# Six1-Eya2 inh: blocks human Six1 binding to Eya2 | Q15475+O00167 | AlphaScreen GST-Six1/His-Eya2 binding, biochemical; active compounds read low | activity change, % (no concentration beside the values) | 360,000 compounds, 0.56% hits | AID 651725; in the data active = activity change below about -65%; inconclusive = mostly about -30% to -63%
#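 Six1/Eya2 binding was read as AlphaScreen signal after compounds were pinned into GST-Six1 plus His-tagged Eya2 (5X stock 250/500 nM) in pH 8.0 Tris/NaCl/TCEP buffer, beads added, then incubated 1 h, 37 C, dark.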
# Anesthetic bind: binds horse apoferritin like a general anesthetic; AID 485281; Potency, µM (titrated, usually from 77.5 µM), for the others: top-dose activity change, negative = displacement, usual class: inhibitors; apoferritin/1-aminoanthracene competitive binding, fluorescence; P02791; 350,000 compounds, 0.074% hits; also: potency is read from the fitted curve at half-maximal effect; nearly all actives have a fitted effect of over 20% in size
# Target sequence (P02791 2-175 limits assumed): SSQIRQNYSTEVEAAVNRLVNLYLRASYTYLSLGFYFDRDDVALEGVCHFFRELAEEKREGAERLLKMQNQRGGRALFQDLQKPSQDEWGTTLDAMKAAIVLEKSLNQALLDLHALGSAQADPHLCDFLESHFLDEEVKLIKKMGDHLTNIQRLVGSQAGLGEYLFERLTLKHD
#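 10 uM apoferritin + 50% sat. 1-AMA, PBS; cpd 10 min RT; Ex380/Em535 endpoint; normalized to free probe vs complex; 4-param Hill fit; propofol titration as pos. ctrl.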
# Eya2 phos inh: Eya2 (human) phosphatase inhibition; O00167; recombinant Eya2, OMFP fluorescence dephosphorylation (OMFP is methylfluorescein phosphate); Potency, µM (doses to about 76.9 µM), inactives show at the top dose activity, negative = inhibition, actives largely listed as inhibitors; 330,000 compounds, 0.006% hits; AID 488837; also: potency is read from the fitted curve at half-maximal effect
#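 Eya2 protein (added as 0.2 uM solution) was preincubated with compound for 10 min at ambient temperature in 50 mM HEPES pH 7.5, 50 mM NaCl, 5 uM MgCl2, 0.05% BSA, 1 mM DTT. OMFP (added at 50 uM) then reacted 10 min; fluorescence read at 485/525 nm.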
# An asterisk follows results filed as active; u = inconclusive; x = no result given; ! = repeats disagree; [ ] = remark or other dose. Unless noted, calls follow the shape of the dose curve; as a rule, active = well fitted curve in the direction sought with a large enough effect; inconclusive = small, poorly fitted or top-dose-only effect, or another doubt; inactive = no such curve, though single readings can be large; an effect the other way counts as inactive or inconclusive. Unless noted, % is scaled to controls: 0 for no effect and ±100 for the full control effect.
SMILES,KDM4E inh,CtBP-E1A blk,GALK inhibitor,Six1-Eya2 inh,Anesthetic bind,Eya2 phos inh
Oc1c(Cl)cc(Cl)cc1CN1CCN(Cc2ccccc2)CC1,-19%,-6,2%,-73*,2%,0%
O=c1ccc2cc(OC3O[C@H](CO)[C@@H](O)[C@H](O)[C@H]3O)c(O)cc2o1 (stereo not given in full),x,-17,x,6,x,4%
Cc1ccc(-n2sc3ccccc3c2=O)cc1,28µM*,-9,-1%,-9,-6%,-5%
NC(=O)c1ccc(OCC(O)CN2CC=C(c3ccc(F)cc3)CC2)cc1 (stereo not given),3%,x,x,x,x,6%
O=C1NC(=O)C(=Cc2cccc(OCCOc3ccccc3)c2)C(=O)N1,x,2,1%,-5,u,-3%
Nn1c(COc2ccc(Cl)cc2)n[nH]c1=S,u,-1,3%,-5,-4%,6%
C=CCN1CCc2cccc3c2C1Cc1ccc(O)c(O)c1-3 (stereo not given),u,x,x,x,-16%,x
CN1CC[C@@]2(C)c3cc(OC(=O)Nc4ccccc4)ccc3N(C)[C@@H]12,x,x,x,x,-12%,-17%
CCCCCCCCCC[n+]1cccc([C@@H]2CCCN2C)c1,x,x,x,x,-10%,x
N#Cc1c(Oc2cccc(OS(=O)(=O)CCCC(F)(F)F)c2)cccc1C(F)(F)F,x,x,x,x,-8%,x
CC(C)n1c(/C=C\[C@@H](O)C[C@@H](O)CC(=O)O)c(-c2ccc(F)cc2)c2ccccc21,u,x,x,x,3%[29.3 µM],x
c1nc[n]([Sn]([CH]2CCCCC2)([CH]2CCCCC2)[CH]2CCCCC2)n1,x,x,x,x,5%,x
Cc1ccccc1CN1CCNCC1,3%,8,6%,-1,-5%,-2%
O=C(N/N=C/c1c(O)n(C2CC2)c(=S)[nH]c1=O)c1ccccc1O,u,-85*,-2%,-83*,2%,8%
CC(=O)OCC1=C(C(=O)[O-])N2C(=O)[C@@H](NC(=O)CCC[C@@H](N)C(=O)[O-])[C@H]2SC1.[Zn+2],28µM*,x,x,x,x,x
CCC(C)(C)O,x,x,x,x,-6%,x
O=C1CC2OCC=C3CN4CCC56c7ccccc7N1C5C2C3CC46 (stereo not given),x,x,x,x,-5%,x
O=C1NC(=O)N(Cc2ccccc2)C(=O)/C1=C/c1cnc(-c2ccccc2)nc1,22µM*,3,-5%,-1,u,0%
COC(=O)[C@]1(C)CC[C@@]2(C)CC[C@@]3(C)C4=CC=C5C(=CC(=O)C(O)=C5C)[C@@]4(C)CC[C@@]3(C)C2C1 (stereo not given in full),u,x,x,x,-24%,x
CN1C(=O)C(=Cc2ccccc2OCc2ccc(Cl)cc2)C(=O)N(C)C1=O,20µM*,6,0%,25,3%,3%
COc1ccc(CCn2c(O)c(/C=N/NC(=O)c3ccncc3)c(=O)[nH]c2=O)cc1OC,10µM*,u,-2%,u,-7%,3%
CCN1C(=O)/C(=C\c2ccc([N+](=O)[O-])s2)C(=O)NC1=S,2.5µM*,x,-1%,x,-16%,20%
Cc1ccccc1CN1CCN(c2ccc(Cl)cc2)CC1,22µM*,5,2%,-2,3%,-5%
O=C(NC1CCCCC1)c1cn(CCN2CCOCC2)c2cc(Cl)ccc2c1=O,x,x,x,x,-10%,x
CC[C@@H]1C(=O)OC[C@@H]1Cc1cncn1C,25µM*!,9,-2%,5,-5%,2%
SMILES,KDM4E inh,CtBP-E1A blk,GALK inhibitor,Six1-Eya2 inh,Anesthetic bind,Eya2 phos inh
CC1(C)[C@H](C(=O)O[C@H](C#N)c2cccc(Oc3ccccc3)c2)[C@@H]1C=C(Br)Br,x,x,x,x,11%,x
O[N+]1=CC=CCC1=S.On1ccccc1=S.[Zn],2.5µM*,x,x,x,3%,x
CC(=O)Nc1ccc(Nc2c(CCC(C)C)c(C)c(C#N)c3nc4ccccc4n23)cc1,x,x,x,x,49%,x
COc1cc([N+](=O)[O-])c2ncccc2c1[N+](=O)[O-],x,u,x,-83*,x,x
CC(C)=CCCN1CCC(NC(=O)C(O)(c2ccccc2)C2CCCC2)CC1 (stereo not given),x,x,x,x,-1%,x
CC(=O)C1CCC2C3CCC4=CC(=O)CC[C@@]4(C)C3CC[C@]12C (stereo not given in full),-7%,x,x,x,-18%,x
Cc1ccccc1-n1c(O)c(/C=N/NC(=O)c2ccccc2O)c(=O)[nH]c1=S,u,-101*,0%,-92*,-18%,0%
c1cncc(C2Nc3cccc4cccc(c34)N2)c1,5µM*,1,-2%,-4,-3%,-3%
O=C1NC(=O)N(Cc2ccco2)C(=O)/C1=C/C=C/c1ccco1,25µM*,-5,-2%,u,-2%,0%
COc1ccc(OC)c(N2C(=O)NC(=O)/C(=C/c3ccc([N+](=O)[O-])s3)C2=O)c1,25µM*,0,-5%,0,u,2%
Cc1ccc(N2C(=O)NC(=O)/C(=C/c3ccc(OC(=O)c4cccs4)cc3)C2=O)cc1,20µM*,-8,0%,u,-24%,14%
COc1ccc(CCNC2CCCCCC2)cc1,x,4,-1%,1,-3%,-7%
CCOC(=O)CC(NC(=O)C(Cc1ccc(N(CCCl)CCCl)cc1)NC(C)=O)C(=O)OCC (stereo not given),10µM*,6,0%,3,4%,-7%
O=[N+]([O-])c1cc(O)c(O)c([N+](=O)[O-])c1,10µM*,-12,x,-27,x,11%
CSc1ncc(/C=C2/C(=O)NC(=O)N(C)C2=O)cn1,25µM*,2,0%,9,-20%,1%
O=c1cc(-c2ccc(O)c(O)c2)oc2c(C3O[C@H](CO)[C@@H](O)[C@H](O)[C@H]3O)c(O)cc(O)c12 (stereo not given in full),1µM*,x,x,u,-2%,-11%
CC(C)(c1ccc(OCC2CO2)cc1)c1ccc(OCC2CO2)cc1 (stereo not given),x,x,x,x,393%,x
Cc1c(N=Nc2c(O)[nH]c(=O)[nH]c2=O)c(=O)n(-c2ccccc2)n1C,3.5µM*,x,7%,-91*,-10%,-2%

# High-throughput results from PubChem.
